Source: PubChem (National Center for Advancing Translational Sciences (NCATS))
GLP-1R agonist = GLP-1 receptor (human) agonism. P43220. HEK293 GLP-1R CRE-luciferase, luminescence, 4-6 h; cells express a hypersensitive GLP-1R form. Potency, µM (series often up to 45.6 µM), for inactives: at the top dose activation, hits mostly activators. hit rate 0.007% among 380,000; also: % of control where 0% means no effect
Target sequence (P43220 whole entry, looked up): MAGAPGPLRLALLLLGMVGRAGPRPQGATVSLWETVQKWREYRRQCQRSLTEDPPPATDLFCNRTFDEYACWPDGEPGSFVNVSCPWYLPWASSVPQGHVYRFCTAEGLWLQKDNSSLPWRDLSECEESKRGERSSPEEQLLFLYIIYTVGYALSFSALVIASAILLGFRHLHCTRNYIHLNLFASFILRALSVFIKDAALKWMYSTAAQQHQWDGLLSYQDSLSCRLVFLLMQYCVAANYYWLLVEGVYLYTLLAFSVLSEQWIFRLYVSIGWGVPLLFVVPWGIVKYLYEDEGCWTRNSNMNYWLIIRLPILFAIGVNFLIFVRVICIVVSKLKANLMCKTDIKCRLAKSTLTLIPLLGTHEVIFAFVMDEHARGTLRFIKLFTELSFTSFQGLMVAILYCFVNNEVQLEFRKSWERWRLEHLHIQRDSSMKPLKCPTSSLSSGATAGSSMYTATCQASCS
GLP1R inv ag = acts as inverse agonist at human GLP-1 receptor | P43220 | HEK293 GLP-1R CRE-luciferase, luminescence, 24 h; GLP-1R form is constitutively active | Potency, µM (highest dose often 38.3 µM), for inactives: at the top dose activity change, negative = inhibition, hits mostly inhibitors | hit rate 1.6% among 410,000; also: % is scaled to controls: 0 for no effect and ±100 for the full control effect; nearly all actives have a fitted effect of over 55% in size
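Luminescence readout: a drop in cAMP-driven luciferase signal flags inverse agonism at a constitutively active GLP-1R stably expressed in HEK293. Compound exposure lasted 24 hr at 37 deg C, 5% CO2.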
BRCA1 expr up = BRCA1 expression activation | MCF7-BRCA1-FFLuc reporter, luminescence, 48 h; response scale: scaled: vehicle 0%, 10 µM genistein 100% | Potency, µM (titrated, usually from 46.1 µM), without a hit: at the top dose activation, actives largely listed as activators | hit rate 1.1% among 380,000; also: nearly all actives have a fitted effect of over 80% in size
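Cells: MCF7-BRCA1-FFLuc, 2000/well. Exposure: 48 h, 37 °C, 5% CO2. Read: luminescence, 15 min post-substrate. Controls: genistein 10 microM (maximal activation), DMSO (neutral).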
a7 integrin act = activators of alpha7 integrin expression for muscular dystrophy. alpha7betagal myoblasts, beta-gal FDG fluorescence, 48 h. Potency, µM (titrated, usually from 38.3 µM), inactives show at the top dose activation, hits mostly activators. hit rate 0.064% among 350,000. AID 624291;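 also: 100% = response of the positive control SU9516; nearly all actives have a fitted effect of over 60% in size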
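alpha7betagal+/- myoblasts (passage 13, 250/well) treated 48 h at 37C with compounds at 1:260 dilution of DMSO stock. Lysed, then beta-galactosidase activity read as FDG fluorescence (ex 480/em 540) after 30 min, with pre-read for autofluorescence.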
HEK293 tox = cytotoxic in the GLP-1 receptor inverse agonist counter-screen. hit rate 0.13% among 410,000. AID 624418. Potency, µM (top dose mostly 38.3 µM), for inactives: at the top dose activity change, negative = inhibition, actives largely listed as inhibitors. HEK293 cAMP-luciferase reporter cells, luminescence, 24 h;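 also: loss of luciferase light is scored as toxicity; % is scaled to controls: 0 for no effect and ±100 for the full control effect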
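To flag toxic compounds, the library was rerun on cells for 24 hr at 37 deg C and 5% CO2. Viability-linked luminescence was captured 12 min after adding luciferase detection reagent.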
* hit, by the source's call; ? = inconclusive; . = no result shown. This is a sample that favours compounds with a hit; in the whole collection about 2.7% have one here. Calls follow the shape of the dose curve; as a rule, active = well fitted curve in the direction sought with a large enough effect; inconclusive = small, poorly fitted or top-dose-only effect, or another doubt; inactive = no such curve, though single readings can be large; an effect the other way counts as inactive or inconclusive. Potency is read from the fitted curve at half-maximal effect.

SMILES	GLP-1R agonist	GLP1R inv ag	BRCA1 expr up	a7 integrin act	HEK293 tox
CCN(CC)CCCNC(=O)Cn1nc(C)n2c(cc3sccc32)c1=O	.	?	.	.	-8%
CN(CC(=O)Nc1ccccc1Cl)C(=O)c1ccc(N2CCCCCC2)c([N+](=O)[O-])c1	-6%	?	39%	?	-8%
COc1ccc(CCNS(=O)(=O)c2ccc(N3CCCCS3(=O)=O)cc2)cc1	.	-21%	.	.	-1%
S=C(NCc1ccccn1)Nc1ccc(Cl)cc1	6%	?	62%	-24%	?
CCN(CC)c1ccc(NC(=O)c2ccc(Br)o2)cc1	-5%	-29%	2.8µM*	-43%	8%
CCCC(=O)C1=C(O)C(C(=O)OC)C(C)(C)CC1=Nc1cccc2ccccc12 (stereo not given)	-6%	7.9µM*	-42%	-31%	-4%
Oc1[nH]c2ccccc2c1N=NC(=S)NCC1CCCO1 (stereo not given)	12%	2%	-10%	-6%	?
CCOc1cccc(C2c3[nH]c4ccccc4c3CCN2C(=O)CSCc2ccc(F)cc2)c1 (stereo not given)	.	?	.	.	-7%
Clc1ccccc1CSc1nc2ccncc2[nH]1	5%	-2%	?	4%	-3%
CCOc1ccc(NC(=S)N(CCc2c(C)[nH]c3ccccc23)Cc2cccnc2)cc1	-1%	10µM*	-5%	24%	0%
N/C(=N\OC(=O)c1ccccc1)c1ccncc1	5%	-4%	-1%	30%	0%
COc1ccc2cc(C(=O)NCCc3ccccc3)[nH]c2c1	9%	6%	4.5µM*	0%	0%
COc1cc(OC)cc(C(=O)Nc2ccc([N+](=O)[O-])cn2)c1	-2%	4%	40%	-7%	-12%
CC1C(=O)C(C)C(c2cc(Cl)ccc2O)NC1c1cc(Cl)ccc1O (stereo not given)	-3%	5.6µM*	-74%	-69%	?
COc1ccc(NC(=S)NC(=O)C2CCCCC2)cc1	4%	18%	7.9µM*	?	-16%
C=CCc1ccccc1OCc1nc2ccccc2n1CC	.	?	.	.	-2%
CC(C)CC(=O)NC(NC(=S)Nc1cccc2cccnc12)C(Cl)(Cl)Cl (stereo not given)	-19%	7.9µM*	-45%	-42%	-17%
Cc1ccccc1NC(=O)/C(=C/c1ccco1)c1ccccc1	2%	?	-9%	0%	-1%
COc1ccc2c(=O)c3ccccc3oc2c1	20%	13%	?	-2%	0%
Clc1cccc(NCc2nnc(SCc3ccccc3)o2)c1	7%	7.1µM*	15%	8%	1%
COc1ccc(CNc2ncnc3c2c(-c2ccccc2)cn3-c2ccccc2)cc1	.	6.3µM*	.	.	0%
Oc1ccccc1CNc1cnc2ccccc2c1	8%	0%	?	-43%	-31%
CC(C)=C[C@H]1C[C@H](C)[C@H]2CC[C@H](C)c3c(O[C@@H]4OC[C@@H](O)[C@H](O)C4O)c(O)c(C)c1c32 (stereo not given in full)	1%	10µM*	-2%	-19%	-25%
O=C(Nc1ccc(NC(=O)c2cccs2)cc1)c1cccs1	10%	16%	24%	2%	-10%
Cc1ccc(C2(c3noc(CN(C)CC4CCCCO4)n3)CCCC2)cc1 (stereo not given)	2%	?	-14%	6%	-2%
SMILES	GLP-1R agonist	GLP1R inv ag	BRCA1 expr up	a7 integrin act	HEK293 tox
Cc1c(C(=O)NC(C)c2ccccc2)sc2ncnc(N(C)C3CCCCC3)c12 (stereo not given)	.	11µM*	.	.	7%
Cc1ccc(-n2ncc(C(=O)NCCc3c[nH]c4ccccc34)c2C2CCN(C(=O)OC(C)(C)C)CC2)cc1C	-4%	11µM*	-77%	.	-9%
COc1ccc(C2=NOC(CNC(N)=S)C2)cc1 (stereo not given)	-2%	?	3.2µM*	-3%	4%
CCn1c(=O)c(C(=O)NCCc2ccccc2)c(O)c2ccccc21	1%	?	-62%	8%	7%
CCN(c1ccccc1)S(=O)(=O)c1ccc(NCC2COc3ccccc3O2)nc1 (stereo not given)	5%	5µM*	-69%	-43%	-9%
O=C(NNC(=O)c1ccccc1Cl)c1ccc2c(c1)OCCO2	6%	-2%	7.1µM*	-13%	-3%
Cc1ccccc1CN1CCN(S(=O)(=O)c2ccc(Cl)s2)CC1	1%	10µM*	-30%	-32%	-10%
